Compound activity from PubChem BioAssay.
Only some compounds are listed: those with a hit (about 19% of all), similar ones and a draw of the others.
ASM inhibitor – Inhibitors of Secretory Acid Sphingomyelinase (S-ASM): qHTS. 340,000 tested, 0.006% active. AID 504937, 2011. Sphingomyelin phosphodiesterase (Homo sapiens), P17405. Potency, µM (titrated, usually from 57.5 µM), for inactives: top-dose activity change, negative = inhibition, most hits filed as inhibitors. placental ASM, HMU-PC fluorogenic substrate, 60 min; further: potency means the concentration at half of the fitted maximal effect
Target sequence (P17405 47-631 limits assumed): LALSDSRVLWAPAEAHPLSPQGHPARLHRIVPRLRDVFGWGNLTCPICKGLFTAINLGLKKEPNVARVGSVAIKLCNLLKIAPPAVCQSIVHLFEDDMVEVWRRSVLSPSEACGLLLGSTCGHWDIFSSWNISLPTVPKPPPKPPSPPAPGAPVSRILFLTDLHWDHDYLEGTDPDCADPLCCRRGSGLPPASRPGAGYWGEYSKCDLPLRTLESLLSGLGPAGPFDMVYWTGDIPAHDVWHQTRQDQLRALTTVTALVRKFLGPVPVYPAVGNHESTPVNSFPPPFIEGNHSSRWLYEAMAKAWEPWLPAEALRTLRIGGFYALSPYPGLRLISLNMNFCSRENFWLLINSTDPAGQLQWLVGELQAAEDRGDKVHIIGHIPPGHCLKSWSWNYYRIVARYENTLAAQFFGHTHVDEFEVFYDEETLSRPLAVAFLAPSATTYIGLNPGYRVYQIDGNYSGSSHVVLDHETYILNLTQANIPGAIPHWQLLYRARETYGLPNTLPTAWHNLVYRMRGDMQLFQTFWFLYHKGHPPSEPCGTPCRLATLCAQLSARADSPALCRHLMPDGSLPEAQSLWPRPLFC
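Fluorogenic HMU-PC substrate (9 uM final) is turned over by placental ASM in 60 min at 37 C after a 10 min compound preincubation. Reaction ended by alkaline stop (pH 10), with fluorescence read at 386/447 nm.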
HepG2 viability – qHTS for Inhibitors of TGF-b: Cytotox Counterscreen; 410,000 tested, 0.76% active; Potency, µM (top dose mostly 46.1 µM), without a hit: at the top dose activity change, negative = cytotoxicity, hits mostly cytotoxic; HepG2 CAGA-GFP viability, ATP luminescence, 18 h; further: potency means the concentration at half of the fitted maximal effect
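HepG2 CAGA-GFP cells (1000/well, DMEM with 1% FBS) received compound, then TGF-beta at 500 pg/mL final, and were incubated 18 hours at 37 degrees C. Viability was read by CellTiter-Glo luminescence. Media-only wells were set as complete cell-killing and DMSO as no toxicity.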
TDP1 cell CPT – qHTS for Inhibitors of human tyrosyl-DNA phosphodiesterase 1 (TDP1): qHTS in cells in presence of CPT; 420,000 tested, 12% active; Potency, µM (highest dose often 46.2 µM), for inactives: top-dose activity change, negative = growth inhibition, usual class: inhibitors; chicken DT40 Tdp1-/-;hTDP1 cells + 20 nM CPT, ATP luminescence, 48 h; AID 686979, 2013; further: potency means the concentration at half of the fitted maximal effect; on the % scale 0 is the no-effect control and ±100 the full control effect; nearly all actives have a fitted effect of over 55% in size
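Chicken DT40 Tdp1-/- cells complemented with human TDP1, 400 cells/well, exposed to compounds plus 20 nM camptothecin for at least 48 h at 37 C; viability read as ATP content by CellTiter-Glo luminescence.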
TGFb SMAD3 inh – qHTS for Inhibitors of TGF-b | 410,000 tested, 1.2% active | HepG2 CAGA-GFP TGF-b/SMAD3 reporter, GFP fluorescence, 18 h; TGF-beta stimulated, 500 pg/mL final | Potency, µM (highest dose often 46.1 µM), inactives show at the highest dose activity, negative = inhibition, most hits filed as inhibitors | AID 588855, 2011; further: potency means the concentration at half of the fitted maximal effect; on the % scale 0 is the no-effect control and ±100 the full control effect; nearly all actives have a fitted effect of over 65% in size
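TGF-beta reporter screen: HEPG2 CAGA-GFP, 1% FBS, 500 pg/mL TGF-beta final, 18 h; per-cell GFP summed per well; curves fitted and categorized by class.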
TDP1 cell noCPT – qHTS for Inhibitors of human tyrosyl-DNA phosphodiesterase 1 (TDP1): qHTS in cells in absence of CPT. 420,000 tested, 15% active. Potency, µM (titrated, usually from 46.2 µM), for inactives: at the highest dose activity change, negative = growth inhibition, actives largely listed as inhibitors. AID 686978, 2013. DT40 Tdp1-/- hTDP1 cells, no CPT, ATP luminescence, 48 h; further: potency means the concentration at half of the fitted maximal effect; on the % scale 0 is the no-effect control and ±100 the full control effect; nearly all actives have a fitted effect of over 55% in size
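Chicken DT40 Tdp1-/- cells stably complemented with human TDP1 were seeded at 400 cells/well with DMSO in place of 20 nM camptothecin. After compound pinning, cells grew at least 48 hr at 37 °C; viability read by CellTiter-Glo luminescence.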
IL1B secr inh – qHTS for Inhibitors of Inflammasome Signaling: IL-1-beta AlphaLISA Primary Screen. THP-1 LPS/ATP IL-1B secretion, AlphaLISA, 16 h; stronger effect = lower value. activity change, % at 57.5 µM. 360,000 tested, 4.7% active. AID 743279, 2014; in the data active means activity change below about -50%; inconclusive means mostly about -30% to -49%; further: on the % scale 0 is the no-effect control and ±100 the full control effect
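THP-1 cells pretreated 1 hr with compounds (up to 57.5 uM final), then stimulated with LPS (250 ng/mL final) plus ATP (1.25 mM final); secreted IL-1B measured by AlphaLISA after 16 hr, decreased signal indicating inhibition.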
The depositor's hits bear a star; ? = inconclusive; · = no result given; [ ] = another dose, or the depositor's remark. Unless noted, the call rests on the fitted dose curve; in most records, active means well fitted curve in the direction sought with a large enough effect; inconclusive means small, poorly fitted or top-dose-only effect, or another doubt; inactive means no such curve, though single readings can be large; an effect the other way counts as inactive or inconclusive.

SMILES | ASM inhibitor | HepG2 viability | TDP1 cell CPT | TGFb SMAD3 inh | TDP1 cell noCPT | IL1B secr inh
Cc1nc2ccccc2c(=O)n1-c1ccc(Cl)c(Cl)c1 | -1.1% | 3.8% | ? | -0.2% | ? | 7.5
COc1cccc(OC)c1C(=O)Nc1nc(N)n(-c2ccccc2)n1 | 2.4% | -7.8% | 2.1% | 1.8% | -1.4% | -21.4
COC(=O)N(c1ccccc1)P(=O)(Oc1ccccc1)Oc1ccccc1 | 1.7% | -7.4% | 3.6% | -4.5% | ? | -10.8
CCCCCCCCN1C(=O)[C@H](CC(=O)NCCCC)C[C@@]2(C(=O)OCC)CCCC=C12 | · | · | 9.2µM* | · | 11.6µM* | 0.0
CSCC[C@H](NC(=O)[C@H](Cc1ccccc1)NC(=O)CNC(=O)CNC(=O)[C@@H](N)Cc1ccc(O)cc1)C(=O)O | · | · | -0.2%[4.12 µM] | · | -2.3%[4.12 µM] | ·
CN(C)c1ccc(C=Cc2ccnc3c(O)cccc23)cc1 | · | -18.9% | ? | 22.1% | 13µM* | 64.0
COc1ccc(C2C=C(c3ccccc3)Nc3nc(NC(=O)/C=C/c4ccccc4Cl)nn32)cc1 (stereo unspecified) | · | -34.2% | 5.17µM* | ? | 3.66µM* | ·
COC(=O)C1=C(c2ccc(Cl)c(C(F)(F)F)c2)C[C@@H]2CC[C@H]1N2C(=O)NCCOc1ccccc1Cl | -3.7% | -25.8% | ? | ? | ? | -81.5*
Cc1oc(-c2ccccc2F)nc1CS(=O)(=O)CC(=O)N1CCN(c2cccc(C(F)(F)F)c2)CC1 | · | -24.0% | ? | ? | ? | ·
COC(=O)C1=C(c2cccc(C#N)c2)C[C@@H]2CC[C@H]1N2C(=O)NC1Cc2ccccc2C1 | -3.6% | -4.6% | -18.0% | -16.5% | -16.2% | -1.4
C[C@@H]1C[C@@H]([C@H](O)CC2CC(=O)NC(=O)C2)C(=O)[C@@H](C)C1 | -2.5% | -25.1% | 0.164µM* | 1µM* | 0.164µM* | -57.6*
O=C(CNC(=O)c1cccc(S(=O)(=O)N2CCc3ccccc32)c1)Nc1ccccc1Br | -12.7% | -11.7% | ? | -23.6% | ? | ?
CC1=C[C@@H]2c3cccc4[nH]cc(c34)C[C@H]2N(C)C1 | 23.3% | -15.4% | ? | 1.1% | ? | -1.5
CCCCOP(=O)(c1ccc(N(C)C)cc1)C(Nc1ccccc1)c1ccccc1 (stereo unspecified) | -15.6% | -95.5% | 14.6µM* | 15.8µM* | 20.6µM* | -95.6*
N#CC(=C(O)c1ccc(S(=O)(=O)N(CCCl)CCCl)cc1)c1nc2ccccc2[nH]1 | 48.8% | -7.2% | -6.6% | 0.1% | -2.9% | 34.6
COc1cc(/C=C/C(=O)c2c(O)n(CCc3ccccc3)c(=O)[nH]c2=O)ccc1O | -1.1% | -5.8% | 13µM* | 0.0% | 10.3µM* | -99.3*
CN(CCc1ccccc1)Cc1c[nH]c2ccccc12 | 1.9% | 11.2µM* | 0.82µM* | 14.1µM* | 1.46µM* | -67.2*
CSc1nnc(C2CCNCC2)n1C | 1.1% | 5.2% | 1.3% | -0.4% | -3.4% | 0.0
CC(C)COP(=O)(c1ccc(N(C)C)cc1)C(O)c1ccc(Br)cc1 (stereo unspecified) | -1.3% | 5.5% | ? | -7.0% | -25.9% | -12.0
CCCn1c(C(=O)c2ccccc2)nc2ccccc21 | -4.1% | -10.6% | -16.6% | -1.9% | -13.1% | -23.0
CC[C@H]1CC2CN3CCc4c([nH]c5cc(OC)ccc45)[C@](C(=O)OC)(C2)[C@H]13 | 18.2% | -28.6% | ? | ? | ? | 3.5
O=C1NCc2c1c1c3ccccc3[nH]c1c1[nH]c3ccccc3c21 | · | 12.6µM* | 3.16µM* | ? | 2.82µM* | ·
CCN(c1ccccc1)S(=O)(=O)c1ccc(C(=O)NC2CCCCC2)cc1 | · | -0.3% | ? | 0.4% | 16.4µM* | 24.4
FC(F)(F)c1ccc(-c2ccc3c(c2)CNCc2cnnn2-3)cc1 | · | -9.7% | ? | -25.1% | ? | -17.6
Cc1ccccc1OCCN=Cc1c(O)n(C)c(=O)n(C)c1=O | -0.6% | -26.8% | ? | -6.7% | 20.6µM* | 25.8
SMILES | ASM inhibitor | HepG2 viability | TDP1 cell CPT | TGFb SMAD3 inh | TDP1 cell noCPT | IL1B secr inh
Cc1ccc(S(=O)(=O)NCC(=O)OCC(=O)N2N=C(c3ccc(Cl)cc3)CC2c2ccco2)cc1C (stereo unspecified) | -8.3% | -1.8% | ? | ? | 23.1µM* | 2.6
O=C(O)CCC(=O)N1N=C(c2c(-c3ccccc3)c3cc(Cl)ccc3[nH]c2=O)CC1c1ccco1 (stereo unspecified) | 40.5% | -32.8% | 4.6% | ? | -4.4% | 0.8
CCOP(=O)(OCC)c1ccc2ccc3ccccc3c(=O)c2c1 | -3.6% | -52.2% | · | -5.3% | · | ·
CCN(CC)c1ccccc1 | 2.2% | 1.2% | -3.7% | 8.8% | -7.5% | 30.9
CN1Cc2ccccc2[C@@H]2c3cccc4[nH]cc(c34)C[C@H]21 | · | · | 5.17µM* | · | 5.8µM* | ·
CC(=O)NC(Cc1ccc(N(CCCl)CCCl)cc1)C(=O)NC(CC(C)C)C(=O)O (stereo unspecified) | 3.8% | 1.0% | ? | -4.4% | 14.6µM* | 0.0
O=C(CNC(=O)c1ccccc1Cl)Nc1ccc(Br)cc1C(=O)c1ccccc1 | -1.7% | -16.4% | 18.4µM* | -17.0% | 18.4µM* | 0.6
CN[C@@H]1C[C@@H](c2ccc(Cl)c(Cl)c2)c2ccccc21 | · | · | 23.7µM* | · | 11.9µM* | ·
Nc1cc(Cl)c2nonc2c1[N+](=O)[O-] | -1.4% | 11.2µM* | 0.731µM* | ? | 0.651µM* | -102.0*
N=C1c2ccccc2CN1NC(=O)c1ccco1 | 2.9% | 5.7% | 10.2% | 20.9% | 1.3% | -11.9
COc1cc2nc(N3CCCN(C)CC3)nc(N(C)C3CCN(C)CC3)c2cc1OC | · | -56.9% | 6.31µM* | ? | 6.31µM* | ·
Cc1cccc(-n2c(O)c(C=Nc3ccc(Br)cn3)c(=O)[nH]c2=O)c1 | 8.0% | 3.1% | 10.3µM* | -18.2% | 16.4µM* | 11.1
COc1ccc2[nH]cc(CCN(C(C)C)C(C)C)c2c1 | · | · | ? | · | -27.5%[92.5 µM] | ·
CCOC(=O)CNC(=O)CNC(=O)C(Cc1ccc(N(CCCl)CCCl)cc1)NC(C)=O (stereo unspecified) | -1.4% | 3.7% | 1.3µM* | 1.2% | 1.64µM* | ?
CNCCCN1c2ccccc2CCc2ccccc21 | -0.6% | -31.7% | ? | 24.0% | 25.9µM* | -58.4*
O=c1c2ccccc2nc(-c2cccs2)n1-c1ccccc1 | -0.7% | -3.2% | ? | -11.8% | 23.1µM* | 9.0
O[C@H]1C[C@H](c2ccccc2)N(CC2CCCCC2)C[C@@H]1n1cc(-c2ccc(F)cc2)nn1 | · | -12.3% | 23.1µM* | -2.0% | 14.6µM* | 17.1
